31 compounds from ChEMBL document CHEMBL3433997, “St. Jude Leishmania screening dataset” (2016) can be followed below.

Common to all, as to assay type: functional
Test [1] deals with Solute carrier family 2, facilitated glucose transporter member 1 (Homo sapiens) (UniProt P11166). As to the kind of experiment: ST_JUDE_LEISH: Cytotoxicity at 2uM final concentration against transgenic Leishmania Mexicana promastigotes LmGLUT1 that are glucose transport deficient and complemented with the human glucose transporter GLUT1. Activity is measured by DNA content using SYBR green in vitro.

Test [2] deals with Hexose transporter 1 (Plasmodium falciparum) (UniProt O97467). Kind of test: ST_JUDE_LEISH: Cytotoxicity at 2uM final concentration against transgenic Leishmania Mexicana promastigotes LmPfHT that are glucose transport deficient and complemented with the Plasmodium falciparum hexose transporter. Activity is measured by DNA content using SYBR green in vitro.
Test [3] addresses Glucose transporter (Leishmania mexicana) (UniProt O61059). As to the kind of experiment: ST_JUDE_LEISH: Cytotoxicity at 2uM final concentration against transgenic Leishmania Mexicana promastigotes LmGT2 that are glucose transport deficient and complemented with the L. Mexicana glucose transporter 2. Activity is measured by DNA content using SYBR green in vitro.

Chain of Solute carrier family 2, facilitated glucose transporter member 1 (Homo sapiens) (P11166 whole entry): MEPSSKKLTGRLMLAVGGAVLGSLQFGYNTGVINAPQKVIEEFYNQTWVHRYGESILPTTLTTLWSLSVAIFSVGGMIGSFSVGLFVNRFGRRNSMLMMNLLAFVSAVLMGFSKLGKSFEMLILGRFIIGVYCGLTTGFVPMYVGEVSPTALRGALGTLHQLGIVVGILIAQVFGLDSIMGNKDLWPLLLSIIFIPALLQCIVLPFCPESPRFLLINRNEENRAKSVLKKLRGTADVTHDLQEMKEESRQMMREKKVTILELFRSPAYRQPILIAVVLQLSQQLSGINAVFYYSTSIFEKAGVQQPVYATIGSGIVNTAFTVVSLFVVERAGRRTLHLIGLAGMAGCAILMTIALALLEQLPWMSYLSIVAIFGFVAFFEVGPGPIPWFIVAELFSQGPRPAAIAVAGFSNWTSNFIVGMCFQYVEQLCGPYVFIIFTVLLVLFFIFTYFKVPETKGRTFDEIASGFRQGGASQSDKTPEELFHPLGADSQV

In the case of `COc1cc(CN2CCC(C(=O)Nc3ccc(-c4cccc(C)c4)cc3)CC2)ccc1O`, the inhibition was determined as 8.11% in test [1], 7.03% in test [2] and 4.91% in test [3].

As to `O=c1cc(NCCCNC(CNCCc2ccccc2)c2cc(Br)cc(Br)c2)[nH]c2ccccc12` (stereo not drawn), the inhibition in test [1] was 2.57%; in test [2], 3.4%; in test [3] it was 2.67%.

In the case of `CC(=O)Nc1ccc(CN2CCN(C(c3ccc(F)cc3)c3ccc(F)cc3)CC2)cc1`, the inhibition in test [1] was found to be 5.18%; in test [2], 3.45%; in test [3], 2.11%.

Take `COc1cccc(C(=O)OC2=C3CCC(=O)C3(C)CCC2=O)c1` (stereo not drawn): the results for the inhibition in test [1], in test [2] and in test [3] were 5.35%, 4.65% and 6.31%, respectively.

Turning to `O=C(Nc1ccc(-c2cccc(-c3nc4cc(C(F)(F)F)ccc4[nH]3)c2)cc1)c1ccoc1`, the inhibition amounted to 4.69% in test [1], 3.58% in test [2] and 3.22% in test [3].

Regarding `N=C(N)c1ccc(Nc2nccc(Nc3nc(-c4ccccc4)cs3)n2)cc1`, the values for the inhibition in test [1], in test [2] and in test [3] were 0.38%, 0.47% and -0.9%, respectively.

For the compound `CCS(=O)(=O)c1ccc(-c2cnc3[nH]cc(-c4ccc(N)cc4)c3c2)cc1`, the inhibition amounted to 16.2% in test [1], 21.7% in test [2] and 16.2% in test [3].

For `Cc1c(S(=O)(=O)Nc2ccc3nccc(N4CC(C)NC(C)C4)c3c2)sc2ccc(Cl)cc12` (stereo not drawn), the inhibition was 5.22% in test [1], 6.03% in test [2] and 3.81% in test [3].

`CCC(C)c1ccc(NC(=O)c2ccc(S(=O)(=O)Nc3ccc(OC)c(N4CCN(CC5CC5)CC4)c3)cc2)cc1` (stereo not drawn): the inhibition in test [1] is 1.59%; in test [2], -0.83%; in test [3] it was -1.88%.

Consider `CCSc1nnc(C2CCCN(CC(=O)Nc3cc(C(F)(F)F)ccc3Cl)C2)n1CC` (stereo not drawn), for which the results for the inhibition in test [1], in test [2] and in test [3] were 8.8%, 8.79% and 8.67%, respectively.

As for `Nc1ccnc(N2CCC(CCOc3ccnc4cc(Cl)ccc34)CC2)c1`, the inhibition was 11.9% in test [1], 22.8% in test [2] and 6.6% in test [3].

In the case of `Cc1ccc2[nH]c(-c3ccc(C=CC(=O)NCc4ccc(Cl)c(Cl)c4)cc3)nc2c1`, the inhibition in test [1] was found to be 10.3%; in test [2], 9.48%; in test [3] it was 4.93%.

Take `CN1CCN(CCCCCNc2c3ccccc3nc3ccccc23)CC1`: the inhibition in test [1] worked out at 28%; in test [2], 21.1%; in test [3], 17.9%.

Regarding `CN1CCCC(CN2CCN(Cc3cccc(-c4csc(-c5nc6ccccc6[nH]5)c4)c3)CC2)C1` (stereo not drawn), the results for the inhibition in test [1], in test [2] and in test [3] were 3.41%, 1.68% and 1.91%, respectively.

`COc1ccc(Cn2c(Nc3cccc(C(F)(F)F)c3)nc3cc(C(=O)NCCCN(C)C)ccc32)cc1Cl`: the inhibition is 0.66% in test [1], 0.55% in test [2] and -1.19% in test [3].

As for `N#Cc1ccc(N(CCOc2ccc(Cl)c(Cl)c2)Cc2ccccc2C(F)(F)F)cc1C(F)(F)F`, the figures for the inhibition in test [1], in test [2] and in test [3] were 2.54%, -0.11% and 0.26%, respectively.

On to `COc1ccc2ncc(F)c([C@H](O)CN3CCC(NCc4ccc5c(c4)NC(=O)CS5)CC3)c2c1`, for which the results for the inhibition in test [1], in test [2] and in test [3] were -1.54%, -0.25% and -1.73%, respectively.

Regarding `CCNc1cc(C)nc(Nc2ccc(NC(=O)Cc3ccc(OC)cc3)cc2)n1`, the results for the inhibition in test [1], in test [2] and in test [3] were 10.8%, 10.1% and 4.74%, respectively.

Turning to `Cc1cccc(CC(=N)NCCCCCCNC(=N)Cc2cccc(C)c2)c1`, the inhibition in test [1] was 0.27%; in test [2], 0.31%; in test [3], -2.06%.

With `CC1(C)C(=O)Nc2ccc3c(c21)CC1SC(=O)NN=C31` (stereo not drawn), the results for the inhibition in test [1], in test [2] and in test [3] were -0.91%, 0.11% and 0.01%, respectively.

Take `COc1ccc2c(c1)CCCC2C(C)NCC(O)c1cccc(C(F)(F)F)c1` (stereo not drawn): the inhibition in test [1] worked out at 8.86%; in test [2] it was 5.98%; in test [3], 6.3%.

`O=C(Cc1cccc(Cl)c1)N1CCc2cc3nccc(N4CCN5CCC[C@H]5C4)c3cc21`: the inhibition came out at 3.68% in test [1], 2.69% in test [2] and 4.38% in test [3].

In the case of `Cn1nc(-c2ccc(NC(=O)Nc3ccc4ccccc4c3)c(F)c2)c2cnc(NCCN3CCOCC3)nc21`, the values for the inhibition in test [1], in test [2] and in test [3] were 5.52%, 4.79% and 1.17%, respectively.

Take `COc1ccc(CNC2CCN(C)CC2)cc1-c1ccc(S(=O)(=O)NCc2ccccc2)s1`: the inhibition was 9.42% in test [1], 11.8% in test [2] and 11.2% in test [3].

As for `O=S(=O)(Nc1cc2c(cc1O)CCN(C1CCC1)CC2)c1ccc(-c2ccc(F)cc2)cc1`, the inhibition in test [1] stood at 5.67%; in test [2], 8.27%; in test [3] it was 3.1%.

With `CC(C)COc1ccc(Cl)cc1Cc1ccc(-c2nc3cc(F)c(F)cc3[nH]2)o1`, the results for the inhibition in test [1], in test [2] and in test [3] were 3.02%, 1.87% and 1.02%, respectively.

Consider `C=CCc1cc(SC)ccc1Oc1ccc(N)cc1`, for which the inhibition in test [1] came out at 1.84%; in test [2], 2.06%; in test [3] it was 1.08%.

For `CC1(C)CCCC(=Cc2ccc(Br)cc2)C1(O)Cn1ccnc1` (stereo not drawn), the inhibition in test [1] came out at 27.9%; in test [2] it was 20.9%; in test [3], 13.5%.

As for `O=C(/C=C/c1ccc(Cl)c(Cl)c1)NCCCCCN1CCC(CCNC(=O)/C=C/c2ccccc2F)CC1`, the inhibition in test [1] was 2.07%; in test [2], -1.13%; in test [3], 2.95%.

On to `O=C(Nc1cccc(Cl)c1N1CCOCC1)C(Cl)(Cl)Cl`, for which the inhibition in test [1] amounted to 1.32%; in test [2], 0.42%; in test [3] it was 1.03%.

For the compound `CCCCCCSc1nnc(COc2cccc3ccccc23)n1-c1ccc(OC)cc1`, the inhibition worked out at 11% in test [1], 12.1% in test [2] and 10.3% in test [3].
